Hits are enriched below; roughly 0.97% of the tested compounds scored in any of these assays.
CtBP-E1A inh: qHTS Assay for Inhibitors of the CtBP/E1A Interaction; 340,000 tested, 0.49% active; AlphaScreen GST-E1A/His-CtBP binding, 1536-well; active compounds read low; activity change, % (test concentration not listed); AID 651724, 2012; CtBP / adenovirus E1A interaction (AlphaScreen)
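GST-E1A and His-tagged CtBP (125 nM each as 5X stock) were preincubated with pin-transferred compound for 2 h at 37 °C in the dark, then glutathione donor and nickel acceptor beads were added for 1 h before AlphaScreen reading.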
PI4K2A inh: qHTS for small molecular inhibitors of PI4K2A. AID 1346378, 2018. activity change, negative = inhibition, % at 76.9 µM. 420,000 tested, 0.13% active. purified PI4K2A, ADP-Glo luminescence, 1 h; active compounds read low. Phosphatidylinositol 4-kinase type 2-alpha (Homo sapiens), Q9BTU6; in the data active means activity change below about -50%; inconclusive means mostly about -30% to -49%;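 further: -100% = wells without enzyme as full effect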
Target sequence (Q9BTU6 whole entry, looked up): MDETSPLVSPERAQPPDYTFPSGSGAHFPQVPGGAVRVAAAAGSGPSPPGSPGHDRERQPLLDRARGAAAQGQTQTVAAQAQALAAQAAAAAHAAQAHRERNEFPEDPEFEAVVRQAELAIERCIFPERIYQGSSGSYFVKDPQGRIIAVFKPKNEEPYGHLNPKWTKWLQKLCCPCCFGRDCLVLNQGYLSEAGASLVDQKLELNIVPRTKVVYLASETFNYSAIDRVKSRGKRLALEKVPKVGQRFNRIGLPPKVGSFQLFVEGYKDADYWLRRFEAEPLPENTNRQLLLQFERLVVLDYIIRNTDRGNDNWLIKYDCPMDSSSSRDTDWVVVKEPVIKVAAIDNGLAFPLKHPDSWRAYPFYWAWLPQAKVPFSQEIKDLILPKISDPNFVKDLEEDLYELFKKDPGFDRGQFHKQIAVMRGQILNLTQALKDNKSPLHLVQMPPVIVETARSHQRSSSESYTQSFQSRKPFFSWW
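Compounds are screened against recombinant PI4K2A using PI as substrate and ATP, the latter dispensed at 300 microM. Reactions run one hour at ambient temperature before ADP-Glo detection; full inhibition defined by wells lacking enzyme.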
Six1-Eya2 inh: qHTS Assay for Inhibitors of the Six1/Eya2 Interaction. 360,000 tested, 0.56% active. activity change, % (concentration not given with the values). AlphaScreen GST-Six1/His-Eya2 binding, biochemical; active compounds read low. Homeobox protein SIX1 (Homo sapiens) + Protein phosphatase EYA2 (Homo sapiens), …
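Compounds are tested against tagged Six1 and Eya2 proteins bridged by glutathione donor and nickel acceptor beads; after a one-hour incubation at 37 °C without light, AlphaScreen emission is recorded.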
Eya2 phos inh: qHTS Assay for Inhibitors of the Phosphatase Activity of Eya2. Protein phosphatase EYA2 (Homo sapiens), O00167. recombinant Eya2, OMFP fluorescence dephosphorylation (OMFP is methylfluorescein phosphate). Potency, µM (top dose mostly 76.9 µM), without a hit: at the top dose activity, negative = inhibition, hits mostly inhibitors. 330,000 tested, 0.006% active. AID 488837, 2010; active means well fitted inhibition curve with a large enough effect; inconclusive means small, poorly fitted or top-dose-only effect, or effect the other way; further: potency means the concentration at half of the fitted maximal effect
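Eya2 protein (added as 0.2 uM solution) was preincubated with compound for 10 min at ambient temperature in 50 mM HEPES pH 7.5, 50 mM NaCl, 5 uM MgCl2, 0.05% BSA, 1 mM DTT. OMFP (added at 50 uM) then reacted 10 min; fluorescence read at 485/525 nm.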
CCT modulator: High-Throughput Screening for Modulators of Cytosolic Chaperonin Activity; activity change, % (test concentration not listed), hits read low; 360,000 tested, 0.3% active; purified chaperonin ATPase assay, HTRF ADP detection, 30 min; in the data active means activity change below about -30%
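First, chaperonin was dispensed at 40 nM or 20 nM final depending on batch activity. Next, compounds were pinned at 76 uM and ATP added at 10 uM. After 30 min at 37 °C, ADP detection reagents ran 30 min at ambient temperature.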
Starred values were filed as active, the others as inactive; u = inconclusive; x = not tested or not shown. Unless noted, no stated cut-off is given here; in the data, active means activity change below about -65%; inconclusive means mostly about -30% to -63%; inactive means weaker than that. Unless noted, on the % scale 0 is the no-effect control and ±100 the full control effect.

SMILES | CtBP-E1A inh | PI4K2A inh | Six1-Eya2 inh | Eya2 phos inh | CCT modulator
O=C(CSc1ccc(-c2ccccn2)nn1)N1CCCc2ccccc21 | -66* | 2 | -80* | 1% | 0
Cc1ccc2nc(-c3ccccn3)c(NC3CCCC3)n2c1 | -73* | -8 | u | 0% | -1
C#CCOCCOCCOCCNc1nc(N2CCN(C(=O)CCCCCCCCCCNC(=O)[C@H](CCCCN)n3cc(C)nn3)CC2)nc(N2CCN(C(=O)CCCCCCCCCCNC(=O)[C@H](CCCN=C(N)N)n3cc(C[C@@H](C)CC)nn3)CC2)n1 | -22 | -2 | -13 | 22µM* | -3
CCOc1ccc(-n2c(=O)c3c(C)c(C)sc3n(CC(=O)c3ccccc3)c2=O)cc1 | x | 0 | x | x | x
Cc1cc(=O)[nH]c(NN=Cc2c(Cl)cccc2Cl)n1 | -2 | -3 | -3 | x | 0
Clc1ccc(OCc2nc3ccccc3[nH]2)cc1 | -1 | 3 | 6 | -5% | 1
COc1cccc(N=Nc2c(N)[nH]n3c(=O)c4c(nc23)CCCC4)c1 | -16 | 6 | -71* | 7% | 1
Cc1ccc(-c2cc(-c3nnc(SCC(=O)NC4CCCCC4)n3N)[nH]n2)cc1 | x | 4 | x | x | x
Cc1cc(OCC(=O)OCC(=O)NCc2cccs2)ccc1Cl | 6 | 3 | -5 | 3% | -33*
CCCCCCCCCCC(CO)CCCCCCCC (configuration not stated) | x | 2 | x | x | x
Cc1csc(C(=O)O)c1NC(=O)c1c(Cl)cccc1Cl | 2 | 4 | 0 | 5% | -87*
CCN(C(=O)COC(=O)/C(=C/c1ccccc1)n1nnnc1C)C1CCCCC1 | -4 | -6 | 0 | 21% | -88*
CCN(CC)c1ccc(C(=C2C=CC(=[N+](CC)CC)C=C2)c2ccccc2)cc1 | -8 | -8 | u | x | 1
CC(C)(C)c1ccc(CSc2nc(N)cc(=O)[nH]2)cc1 | -11 | -5 | -10 | 3% | -55*
CCOC(=O)c1ccc(NS(=O)(=O)c2cn(C)c(C)n2)cc1 | x | 0 | x | x | x
O=C1C=C(NCCc2cc(Br)c(O)c(Br)c2)C(=O)c2ncccc21 | -92* | u | -86* | x | 2
O=C(O)c1ccccc1-c1ccc(C=c2sc3nc4cc(Br)cnc4n3c2=O)o1 | u | u | -69* | x | -3
CCOc1ccc(NC(=O)CN(C)C(=O)CCNC(=O)c2ccccc2Cl)cc1OCC | -2 | -2 | -14 | 16% | -44*
C/C(=N/NC(=O)c1ccncc1)C(=O)O | x | -1 | x | x | x
Cc1ccc(S(=O)(=O)N2CCOCC2)cc1NC(=O)CSc1nnc2cc(C)c3ccccc3n12 | 12 | 2 | u | -6% | -29
CCOc1ccc2nc(N3CCCC(C(=O)Nc4cccc(Cl)c4C)C3)sc2c1 (configuration not stated) | x | 0 | x | x | x
CN1CCN(c2nc3c(c(=O)[nH]c(=O)n3C)n2Cc2ccc([N+](=O)[O-])cc2)CC1 | x | -2 | -1 | 7% | -76*
C=CCN1C/C(=C/c2ccccc2)N2C(=O)CC(c3ccccc3)N=C12 (configuration not stated) | x | -5 | x | x | x
Cc1ccc(S(=O)(=O)NC2=C(N3CCN(c4ccccc4F)CC3)C(=O)c3ccccc3C2=O)cc1 | -5 | -2 | -5 | 0% | -4
COc1ccc(Cc2nnc(N/N=C/c3ccc(O)cc3O)[nH]c2=O)cc1OC | -93* | 10 | -88* | -1% | 0
SMILES | CtBP-E1A inh | PI4K2A inh | Six1-Eya2 inh | Eya2 phos inh | CCT modulator
CCOC(=O)c1c(NC(=O)c2cccs2)sc2c1CCC2 | 8 | 0 | 14 | -8% | -33*
O=C(CSc1nnc(-c2ccncc2)o1)Nc1ccccc1Cl | 3 | 1 | 2 | -11% | -2
CCOc1ccc(C(=O)Nc2cc(C)ccn2)cc1 | 1 | -72* | 5 | -6% | -1
COC(=O)c1ccc(NC(=O)C(=O)c2cccn2C)cc1 | x | -82* | -1 | u | -1
Fc1c(F)c(F)c(/C=N/NC(=S)Nc2cccnc2)c(F)c1F | -1 | -11 | 0 | 4% | 0
NC(=S)N/N=C/c1c[nH]c2ccccc12 | 2 | -3 | -11 | -2% | -1
Cc1ccc(NC(=O)CCN2C(=O)C3C4CCC(C4)C3C2=O)cc1[N+](=O)[O-] (configuration not stated) | -2 | 2 | 2 | 13% | -4
Cc1ccc(C(=O)NNC(=O)c2cccc(S(=O)(=O)N3CCN(c4ccccc4)CC3)c2)cc1 | 2 | 3 | 1 | 3% | -48*
COC(=O)c1ccccc1NC(=O)c1noc2c1CC(C(C)(C)C)CC2 (configuration not stated) | 7 | -2 | 3 | 15% | -81*
O=C(CSc1ccc(-c2cccnc2)nn1)N1CCCc2ccccc21 | x | x | x | -1% | x
O=C(Nc1cccc(C(=O)N2CCCC2)c1)C1CCCC1 | 7 | -7 | 0 | x | 1
Cc1c(N/N=C(\C#N)C(=O)c2ccc(Cl)cc2)c(=O)n(-c2ccccc2)n1C | -76* | 3 | -82* | -2% | 0
Oc1ccc(CNc2cccc(F)c2)c2cccnc12 | x | 1 | x | x | x
O=C(NCc1ccccc1)c1ccc2c(c1)N(Cc1ccc(F)cc1)CCS2 | x | -2 | x | x | x
O=C(Cn1c(=O)c2sccc2n(Cc2ccc([N+](=O)[O-])cc2)c1=O)NCCc1ccccc1 | -89* | -6 | u | -17% | 1
COc1ccccc1CNC(=O)CSc1ccc(-c2ccccn2)nn1 | x | -5 | -67* | -3% | -23
O=C(O)c1ccc2nc(-c3ccco3)c(-c3ccco3)nc2c1 | -25 | -14 | u | 1% | -2
O=C(CSc1nc(-c2cccs2)nc2cc(=O)[nH]n12)Nc1ccccc1 | x | -3 | x | x | x
CN(C)c1cc2c(cc1NC(=O)c1ccc(F)cc1)n(C)c(=O)n2C | x | 2 | x | x | x
COc1ccc(OC)c(NC(=O)O[C@@H]2CC[C@@]34CCCN3C(=O)CCC[C@H]4C2)c1 | x | -3 | x | x | x
O=C(N/N=C/c1cn(Cc2cccc(F)c2)c2ccccc12)c1cc(O)cc(O)c1 | -72* | -22 | -75* | -3% | 0
Cc1nn(C)c2c1c(-c1ccccc1)cc(=O)n2C(C)C(=O)NCc1ccc(F)cc1 (configuration not stated) | x | -4 | x | x | x
O=Nc1ccc(O)c2ncccc12 | x | -8 | -89* | 0% | 0
Cc1ccc(C)c(NC(=O)CCC(=O)N/N=C/c2cc([N+](=O)[O-])ccc2O)c1 | x | -5 | -86* | 9% | -5
O=C(CSc1nccn1C1CCCC1)Nc1ccc(C(F)(F)F)cc1 | x | 1 | x | x | x

Bioassay records (PubChem)
